From PubChem BioAssay
TRPM1 prom inh = reduces MITF-dependent TRPM1 promoter luciferase signal. AID 488899. SK-MEL-5 TRPM1 promoter luciferase, 24 h. inhibition, % at 12.5 µM. hit rate 0.83% among 330,000;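 active means mean inhibition across replicates of 60% or more, whatever share of single replicates reaches that level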
Peg3 promoter = inhibitors of Peg3 promoter; HeLa PEG-Prom luciferase reporter, luminescence, overnight; inhibition, % at 20 µM; hit rate 1.7% among 360,000; AID 588405;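 active means inhibition of at least 50% at 20 µM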
CF NFkB block = cystic fibrosis NF-kB activation inhibition | KKLEB NF-kB-GFP reporter, PAF-induced, GFP fluorescence overnight | inhibition, % at 5 µM | hit rate 0.86% among 360,000;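 active means at least 50% inhibition at 5 µM, scaled per plate between neutral and stimulator controls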;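 further: PAF is a Pseudomonas aeruginosa culture filtrate used as stimulus; plate controls were PAF-stimulated DMSO wells for no effect and unstimulated DMSO wells for full effect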
KKLEB tox = counter-screen for CF NF-kB inhibitors: cytotoxicity. KKLEB CF airway cells viability, ATPlite luminescence, overnight; active compounds read low; cells stimulated with P. aeruginosa culture filtrate. hit rate 0.36% among 360,000. activity change (cytotoxicity), % at 5 µM;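 active means corrected activity change at or below -50% at 5 µM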
HIF-2a block = inhibitors of HIF-2a. 786-0 RCC cells HIF-2a reporter, luciferase luminescence, overnight. inhibition, % at 18.8 µM. hit rate 0.72% among 360,000. AID 624352;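 active means inhibition of the luminescence signal of 40% or more relative to plate controls, in a single-dose primary screen at 18.75 µM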
CHOP inh = blocks CHOP induction under ER stress | CHO-K1 CHOP-promoter luciferase, tunicamycin-induced, 15-18 h | inhibition, % at 10 µM | hit rate 3.8% among 220,000;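 active means compounds that reduced the stress-induced luciferase reporter signal by more than about 70% of percent inhibition, limit read from the data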;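 further: 0% = tunicamycin plus vehicle and 100% = wells without tunicamycin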
Numbers without * were called inactive; ? = inconclusive; nt = no result shown. Compounds with a hit are over-represented: about 4.3% of the library has one in this group of screens.

SMILES	TRPM1 prom inh	Peg3 promoter	CF NFkB block	KKLEB tox	HIF-2a block	CHOP inh
COc1ccc(/C=C/C(O)=C2/C(=O)NC3(C)CC2c2ccccc2O3)c(OC)c1OC (configuration not stated)	27	34	14	0	36	-70
C[C@H]1[C@H](C)CC[C@]2(C(=O)O)CC[C@]3(C)C(=CC[C@@H]4[C@@]5(C)CC[C@H](O)C(C)(C)[C@@H]5CC[C@]43C)[C@H]12	4	53*	7	-3	5	73*
CC(C)n1c(NCCc2ccccc2)nc2c1c(=O)n(C)c(=O)n2C	-14	5	30	-5	22	75*
Cn1c(C2CCCCC2)nc2c1c(=O)[nH]c(=O)n2Cc1ccccc1	2	4	-1	6	14	72*
CC(C)C(C)NC(=O)CSc1nnc(-c2c[nH]c3ccccc23)o1 (configuration not stated)	-3	-8	-1	-23	-21	13
Cc1ncc(CO)c2c1Oc1nc(-c3ccccc3)nc(SCC(=O)Nc3cccc(O)c3)c1C2	4	64*	-39	-15	-13	nt
CC(C)Cc1nnc(NC(=O)c2cc3c(s2)CCC3)s1	-27	-228	-4	-16	-204	85*
Cc1cc(F)ccc1S(=O)(=O)NCC1CC2CCC1C2 (configuration not stated)	15	25	0	-4	16	nt
Cc1ccc(N=C2NC(=O)S/C2=C\c2ccco2)cc1	-28	-101	-30	10	-136	100*
OC[C@H]1O[C@@H](n2cnc3c(NCCc4ccccc4)ncnc32)C(O)[C@H]1O (some centres not stated)	nt	nt	nt	nt	nt	-2
N#CCCn1cc(/C=C2\NC(=S)N(c3ccccc3)C2=O)c(-c2ccc(F)cc2)n1	0	12	-23	14	24	79*
CCCn1c(SC(C)C(=O)NC2CCCC2)n[nH]c1=O (configuration not stated)	-16	-8	-7	-3	9	nt
Cc1ccc(C(=O)c2ccc(C(F)(F)F)cc2)cc1	nt	nt	nt	nt	nt	93*
CCOC(=O)c1cnc2c(-c3ccccc3)cnn2c1N	-56	-218	10	-34	-231	80*
C=CCn1c(C)cc(C(=O)CSc2nnc3c(Cl)cc(Cl)cn23)c1C	11	-6	-6	-70*	-14	14
CC1(C(=O)NS(=O)(=O)c2cccs2)CCN1C(=O)Cc1ccccc1 (configuration not stated)	nt	8	-8	6	8	nt
CC(=O)Nc1ccc(NC(=O)c2c(C)nn(Cc3ccccc3Cl)c2C)cc1	0	1	-3	8	17	nt
O=C(CN(C(=O)CCC(=O)Nc1nccs1)c1ccccc1F)NCC1CCCO1 (configuration not stated)	-6	-2	-20	12	9	73*
CS(=O)(=O)c1ccc(Sc2nc3ccccc3s2)c([N+](=O)[O-])c1	39	41	54*	-45	4	6
CCOC(=O)O[C@]1(C(=O)COC(=O)CC)CC[C@H]2[C@@H]3CCC4=CC(=O)C=C[C@]4(C)[C@H]3[C@@H](O)C[C@@]21C	-1	-30	77*	9	16	nt
Cc1cccc(C(=O)OCC(=O)N2CC(=O)Nc3ccccc32)c1C	-16	6	-8	13	-7	nt
Cc1cccc(N(C)S(=O)(=O)c2cccc3nsnc23)c1	-2	17	-2	0	21	94*
Cc1ccc(C=C2C(Cl)=C(Cl)C(Cl)=C2Cl)cc1	nt	nt	nt	nt	nt	107*
S=c1[nH]nc(Cn2cnc3ccccc32)n1-c1ccccc1	-1	0	10	-9	5	3
Cc1nn(CC(=O)Nc2sc3c(c2C#N)CCC(C(C)(C)C)C3)c(C)c1[N+](=O)[O-] (configuration not stated)	-6	17	24	-5	-19	89*
SMILES	TRPM1 prom inh	Peg3 promoter	CF NFkB block	KKLEB tox	HIF-2a block	CHOP inh
Cc1ccc(-n2c(SCC(=O)N/N=C/c3c(C)nn(-c4ccccc4)c3C)nc3ccccc3c2=O)cc1	-11	39	24	-4	1	-29
O=[N+]([O-])c1ccc(N2CCCC2)c([N+](=O)[O-])c1	nt	-5	-9	12	-16	nt
Cn1c(O)c(C2=c3ccccc3=NC2=O)[nH]c1=S	11	13	3	-10	6	84*
CCc1cccc2c(SCC(=O)NCC3CCCO3)nc(-c3ccc(F)cc3)nc12 (configuration not stated)	0	-37	14	-14	-13	79*
Cc1ccc(/C=C2/Sc3ccc(C(=O)NCCN4CCOCC4)cc3NC2=O)cc1	-20	5	-7	-2	-21	nt
Cc1nn(-c2ccccc2)c(C)c1/C=N/n1c(-c2ccc(C(C)(C)C)cc2)n[nH]c1=S	-7	13	6	4	4	84*
O=C(CSc1cn(CCNC(=O)c2cccs2)c2ccccc12)NC1CCCC1	-10	12	30	10	13	60
CC(=O)NCCc1ccc(C(=O)COC(=O)c2cccs2)cc1	nt	-178	3	-12	-18	nt
CN=c1scc(-c2ccc(F)cc2)n1/N=C/c1ccc(O)c(O)c1	68*	16	13	-27	-103	72*
Cc1cc(N2CCN(Cc3nc(-c4ccc(Cl)cc4)oc3C)CC2)cc(C)n1	10	22	3	-10	-11	21
CN(C(=O)c1cccc(NC(=O)Cc2ccc(NC(=O)C3CCCN(C(=O)C4CCC4)C3)cc2)c1)C1CCCCC1 (configuration not stated)	13	13	0	16	-8	nt
CSc1cccc(NC(=S)N(CCCN2CCCC2)Cc2cccn2Cc2ccc(Cl)cc2)c1	?	108*	17	-13	-10	22
CCN(Cc1ccc2c(c1)OCO2)C(=O)/C=C/c1cccc(Br)c1	-10	-53	3	-12	-81	nt
Cc1ccc(-c2nc3cc(N)ccc3o2)cc1Br	-25	-303	-4	4	-126	nt
CC(=O)N(Cc1c(C)nn(-c2ccccc2)c1Cl)c1ccc(Cl)cc1	-1	22	18	-10	29	2
CCOc1ccc(C2CC(=O)NC(SC)=C2C#N)cc1 (configuration not stated)	-1	4	-24	1	1	34
Cc1c(/C=N\NC(=O)C2COc3ccc(C(C)(C)C)cc3O2)c2ccccc2n1C (configuration not stated)	6	24	9	7	6	76*
CC(=O)CSc1ncnc2scc(-c3ccc(F)cc3)c12	5	7	-10	9	21	14
Cc1cn([C@H]2C[C@H](O)[C@@H](CCC(=O)NCCc3cccs3)O2)c(=O)[nH]c1=O	nt	2	-26	10	8	nt
Cc1ccc(F)cc1NC(=O)C1CC(=O)N(Cc2ccccc2)C1 (configuration not stated)	nt	9	39	2	5	nt
